# Reference: PubChem BioAssay (NCI)
# This is part of a sample that, as a whole, favours compounds with a hit. Of some 79,000 tested, about 15% had one in any assay. A number with no mark means an inactive call. The source made the active and inactive calls. Cut-off read from the data, not from the text of the source: active = growth inhibition above about 70%; inactive = the rest.
# Experiments:
# [1] = NCI Yeast Anticancer Drug Screen. Data for the rad52 strain (AID 147);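 note: 0% = growth of vehicle-treated control cultures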; conditions: S. cerevisiae rad52 mutant growth inhibition, stronger effect = higher value
# Outline: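 Genetically altered yeast (DNA damage repair defect) treated with compound; inhibition calculated relative to vehicle.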
# [2] = NCI Yeast Anticancer Drug Screen. Data for the wt1 strain (AID 149);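 note: 0% = growth of vehicle-treated wt1 cultures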; conditions: S. cerevisiae wt1 strain (SPY 50644) growth inhibition, stronger effect = higher value
# Outline: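 Each compound is tested on wt1 yeast and the loss of growth versus vehicle gives the inhibition value.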
# [3] = NCI Yeast Anticancer Drug Screen. Data for the rad50EPP+ strain (AID 151);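 note: 0% = growth of vehicle-treated control cultures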; conditions: S. cerevisiae rad50 mutant strain, stronger effect = higher value
# Outline: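 Strain rad50EPP+; compound exposure; % growth inhibition vs vehicle.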
# [4] = NCI Yeast Anticancer Drug Screen. Data for the mgt1 strain (AID 153); conditions: S. cerevisiae mgt1 mutant growth inhibition, stronger effect = higher value
# Outline: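 Read-out: yeast growth inhibition vs vehicle control. Strain mgt1, drawn from a panel altered in DNA damage repair or cell cycle control.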
# [5] = NCI Yeast Anticancer Drug Screen. Data for the rad50 strain (AID 155);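 note: 0% = growth of vehicle-only cultures of the same strain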; conditions: S. cerevisiae rad50 strain growth inhibition, stronger effect = higher value
# Outline: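 Vehicle-treated cultures provide the reference for the growth inhibition reported for compound-exposed, repair-deficient yeast.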
# [6] = NCI Yeast Anticancer Drug Screen. Data for the mec2-1 strain (AID 157); conditions: S. cerevisiae mec2-1 strain, stronger effect = higher value
# Outline: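 Cells of the genetically defined mec2-1 yeast strain are incubated with test compound. Inhibition of growth is calculated against vehicle-treated controls.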
# [7] = NCI Yeast Anticancer Drug Screen. Data for the rad14 strain (AID 159);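 note: 0% = growth of vehicle-treated control cultures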; conditions: S. cerevisiae rad14 strain growth inhibition, stronger effect = higher value
# Outline: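 Inhibition of growth is reported for a repair-deficient yeast mutant following compound treatment, calculated relative to cultures that received vehicle.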
# [8] = NCI Yeast Anticancer Drug Screen. Data for the sgs1 mgt1 strain (AID 161);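 note: 0% = growth of cultures given vehicle only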; conditions: S. cerevisiae sgs1 mgt1 strain, stronger effect = higher value
# Outline: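 Test agents were incubated with a DNA-repair-mutant yeast strain. Growth was then read and compared against vehicle-treated controls.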
# [9] = NCI Yeast Anticancer Drug Screen. Data for the CLN2oe strain (AID 163);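 note: 0% = growth of vehicle-only control cultures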; conditions: S. cerevisiae CLN2oe strain, stronger effect = higher value
# Outline: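 Strain altered in cell-cycle control, incubated with compound; growth compared to solvent-treated controls.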
# [10] = NCI Yeast Anticancer Drug Screen. Data for the cln2 rad14 strain (AID 165);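 note: 0% = growth equal to vehicle treated cultures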; conditions: S. cerevisiae cln2 rad14 strain, stronger effect = higher value
# Outline: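 The screen exposed genetically defined yeast (cln2 rad14) to test compounds and scored growth inhibition relative to vehicle-treated controls.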
# [11] = NCI Yeast Anticancer Drug Screen. Data for the bub3 strain (AID 167); conditions: S. cerevisiae bub3 mutant strain, stronger effect = higher value
# Outline: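 Mutant yeast screening strain plus compound; vehicle-treated cultures serve as the 0% inhibition reference.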
# [12] = NCI Yeast Anticancer Drug Screen. Data for the wt2 strain (AID 169); conditions: S. cerevisiae wt2 strain growth inhibition, stronger effect = higher value
# Outline: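 Steps: yeast strain treated with compound; growth recorded; inhibition calculated relative to cultures given vehicle alone.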
# [13] = NCI Yeast Anticancer Drug Screen. Data for the mlh1 strain (AID 171);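 note: 0% = growth of vehicle-treated control cultures of the same strain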; conditions: S. cerevisiae mlh1 strain growth inhibition, stronger effect = higher value
# Outline: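 Yeast screen: mutant strain plus compound, growth scored against vehicle control wells.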
# [14] = NCI Yeast Anticancer Drug Screen. Data for the sgs1 strain (AID 173);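 note: 0% = growth of vehicle-only control cultures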; conditions: S. cerevisiae sgs1 mutant, stronger effect = higher value
# Outline: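 Inhibition of yeast growth served as the measure. The mutant strain was treated with each compound, and growth was normalised to cultures receiving vehicle alone.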
# [15] = NCI Yeast Anticancer Drug Screen. Data for the mlh1 rad18 strain (AID 175); conditions: S. cerevisiae mlh1 rad18 strain growth inhibition, stronger effect = higher value
# Outline: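 Compound-treated yeast growth, normalised to vehicle controls. Strain bears defined DNA repair mutations.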
# [16] = at 5.0 µM (retest, dose inferred, filed as 0.5)
# [17] = at 50.0 µM (retest, dose inferred, filed as 5.0)
smiles,measurement,setting,value
COC(=O)C(Cc1c[nH]c2ccccc12)N1CN(C)c2ccccc2C1=O (stereo unspecified),growth inhibition,[1]; at 1.2 µM,7%
same,growth inhibition,[1]; at 3.7 µM,2%
same,growth inhibition,[1]; at 11.0 µM,0%
same,growth inhibition,[1]; at 33.0 µM,3%
same,growth inhibition,[1]; at 100.0 µM,99% (active)
same,growth inhibition,[2]; at 1.2 µM,7%
same,growth inhibition,[2]; at 3.7 µM,-3%
same,growth inhibition,[2]; at 11.0 µM,-4%
same,growth inhibition,[2]; at 33.0 µM,-4%
same,growth inhibition,[2]; at 100.0 µM,60%
same,growth inhibition,[3]; at 1.2 µM,9%
same,growth inhibition,[3]; at 3.7 µM,0%
same,growth inhibition,[3]; at 11.0 µM,-3%
same,growth inhibition,[3]; at 33.0 µM,1%
same,growth inhibition,[3]; at 100.0 µM,16%
same,growth inhibition,[4]; at 1.2 µM,49%
same,growth inhibition,[4]; at 3.7 µM,-1%
same,growth inhibition,[4]; at 11.0 µM,-1%
same,growth inhibition,[4]; at 33.0 µM,5%
same,growth inhibition,[4]; at 100.0 µM,99% (active)
same,growth inhibition,[5]; at 1.2 µM,7%
same,growth inhibition,[5]; at 3.7 µM,2%
same,growth inhibition,[5]; [16],11%
same,growth inhibition,[5]; at 11.0 µM,6%
same,growth inhibition,[5]; at 33.0 µM,2%
same,growth inhibition,[5]; [17],37%
same,growth inhibition,[5]; at 50.0 µM,57.9%
same,growth inhibition,[5]; at 100.0 µM,99% (active)
same,growth inhibition,[6]; at 1.2 µM,5%
same,growth inhibition,[6]; at 3.7 µM,-1%
same,growth inhibition,[6]; [16],-17%
same,growth inhibition,[6]; at 11.0 µM,-2%
same,growth inhibition,[6]; at 33.0 µM,5%
same,growth inhibition,[6]; [17],11%
same,growth inhibition,[6]; at 50.0 µM,50.5%
same,growth inhibition,[6]; at 100.0 µM,99% (active)
same,growth inhibition,[7]; at 1.2 µM,6%
same,growth inhibition,[7]; at 3.7 µM,-9%
same,growth inhibition,[7]; at 11.0 µM,-5%
same,growth inhibition,[7]; at 33.0 µM,-13%
same,growth inhibition,[7]; at 100.0 µM,99% (active)
same,growth inhibition,[8]; [16],-2%
same,growth inhibition,[8]; [17],60%
same,growth inhibition,[8]; at 50.0 µM,97.8% (active)
same,growth inhibition,[9]; at 1.2 µM,4%
same,growth inhibition,[9]; at 3.7 µM,1%
same,growth inhibition,[9]; at 11.0 µM,3%
same,growth inhibition,[9]; at 33.0 µM,7%
same,growth inhibition,[9]; at 100.0 µM,99% (active)
same,growth inhibition,[10]; [16],-4%
same,growth inhibition,[10]; [17],54%
same,growth inhibition,[10]; at 50.0 µM,70.5% (active)
same,growth inhibition,[11]; at 1.2 µM,-6%
same,growth inhibition,[11]; at 3.7 µM,-1%
same,growth inhibition,[11]; [16],13%
same,growth inhibition,[11]; at 11.0 µM,11%
same,growth inhibition,[11]; at 33.0 µM,0%
same,growth inhibition,[11]; [17],44%
same,growth inhibition,[11]; at 50.0 µM,40.4%
same,growth inhibition,[11]; at 100.0 µM,99% (active)
same,growth inhibition,[12]; at 1.2 µM,8%
same,growth inhibition,[12]; at 3.7 µM,-2%
same,growth inhibition,[12]; at 11.0 µM,-4%
same,growth inhibition,[12]; at 33.0 µM,0%
same,growth inhibition,[12]; at 100.0 µM,99% (active)
same,growth inhibition,[13]; at 1.2 µM,2%
same,growth inhibition,[13]; at 3.7 µM,0%
same,growth inhibition,[13]; at 11.0 µM,0%
same,growth inhibition,[13]; at 33.0 µM,6%
same,growth inhibition,[13]; at 100.0 µM,99% (active)
same,growth inhibition,[14]; at 1.2 µM,3%
same,growth inhibition,[14]; at 3.7 µM,2%
same,growth inhibition,[14]; at 11.0 µM,1%
same,growth inhibition,[14]; at 33.0 µM,8%
same,growth inhibition,[14]; at 100.0 µM,99% (active)
same,growth inhibition,[15]; [16],-9%
same,growth inhibition,[15]; [17],75% (active)
same,growth inhibition,[15]; at 50.0 µM,95.8% (active)
CCCCCCCN(CCCCCCC)CC(=O)c1ccc2cc(Cl)c3ccccc3c2c1,growth inhibition,[1]; at 1.2 µM,3%
same,growth inhibition,[1]; at 3.7 µM,19%
same,growth inhibition,[1]; at 11.0 µM,98% (active)
same,growth inhibition,[1]; at 33.0 µM,96% (active)
same,growth inhibition,[1]; at 100.0 µM,92% (active)
same,growth inhibition,[2]; at 1.2 µM,-7%
same,growth inhibition,[2]; at 3.7 µM,18%
same,growth inhibition,[2]; at 11.0 µM,97% (active)
same,growth inhibition,[2]; at 33.0 µM,97% (active)
same,growth inhibition,[2]; at 100.0 µM,92% (active)
same,growth inhibition,[3]; at 1.2 µM,-5%
same,growth inhibition,[3]; at 3.7 µM,0%
same,growth inhibition,[3]; at 11.0 µM,29%
same,growth inhibition,[3]; at 33.0 µM,58%
same,growth inhibition,[3]; at 100.0 µM,94% (active)
same,growth inhibition,[4]; at 1.2 µM,5%
same,growth inhibition,[4]; at 3.7 µM,19%
same,growth inhibition,[4]; at 11.0 µM,98% (active)
same,growth inhibition,[4]; at 33.0 µM,98% (active)
same,growth inhibition,[4]; at 100.0 µM,95% (active)
same,growth inhibition,[5]; at 1.2 µM,2%
same,growth inhibition,[5]; at 3.7 µM,28%
same,growth inhibition,[5]; [16],39%
same,growth inhibition,[5]; at 11.0 µM,98% (active)
same,growth inhibition,[5]; at 33.0 µM,97% (active)
same,growth inhibition,[5]; [17],93% (active)
same,growth inhibition,[5]; at 50.0 µM,99.3% (active)
same,growth inhibition,[5]; at 100.0 µM,92% (active)
same,growth inhibition,[6]; at 1.2 µM,1%
same,growth inhibition,[6]; at 3.7 µM,0%
same,growth inhibition,[6]; [16],26%
same,growth inhibition,[6]; at 11.0 µM,78% (active)
same,growth inhibition,[6]; at 33.0 µM,98% (active)
same,growth inhibition,[6]; [17],96% (active)
same,growth inhibition,[6]; at 50.0 µM,99.4% (active)
same,growth inhibition,[6]; at 100.0 µM,96% (active)
same,growth inhibition,[7]; at 1.2 µM,36%
same,growth inhibition,[7]; at 3.7 µM,50%
same,growth inhibition,[7]; at 11.0 µM,98% (active)
same,growth inhibition,[7]; at 33.0 µM,97% (active)
same,growth inhibition,[7]; at 100.0 µM,95% (active)
same,growth inhibition,[8]; [16],60%
same,growth inhibition,[8]; [17],96% (active)
same,growth inhibition,[8]; at 50.0 µM,99.2% (active)
same,growth inhibition,[9]; at 1.2 µM,1%
same,growth inhibition,[9]; at 3.7 µM,22%
same,growth inhibition,[9]; at 11.0 µM,98% (active)
same,growth inhibition,[9]; at 33.0 µM,97% (active)
same,growth inhibition,[9]; at 100.0 µM,92% (active)
same,growth inhibition,[10]; [16],14%
same,growth inhibition,[10]; [17],93% (active)
same,growth inhibition,[10]; at 50.0 µM,98.5% (active)
same,growth inhibition,[11]; at 1.2 µM,9%
same,growth inhibition,[11]; at 3.7 µM,24%
same,growth inhibition,[11]; [16],26%
same,growth inhibition,[11]; at 11.0 µM,98% (active)
same,growth inhibition,[11]; at 33.0 µM,97% (active)
same,growth inhibition,[11]; [17],95% (active)
same,growth inhibition,[11]; at 50.0 µM,98.2% (active)
same,growth inhibition,[11]; at 100.0 µM,94% (active)
same,growth inhibition,[12]; at 1.2 µM,32%
same,growth inhibition,[12]; at 3.7 µM,64%
same,growth inhibition,[12]; at 11.0 µM,98% (active)
same,growth inhibition,[12]; at 33.0 µM,97% (active)
same,growth inhibition,[12]; at 100.0 µM,95% (active)
same,growth inhibition,[13]; at 1.2 µM,-9%
same,growth inhibition,[13]; at 3.7 µM,40%
same,growth inhibition,[13]; at 11.0 µM,98% (active)
same,growth inhibition,[13]; at 33.0 µM,97% (active)
same,growth inhibition,[13]; at 100.0 µM,93% (active)
same,growth inhibition,[14]; at 1.2 µM,5%
same,growth inhibition,[14]; at 3.7 µM,26%
same,growth inhibition,[14]; at 11.0 µM,98% (active)
same,growth inhibition,[14]; at 33.0 µM,97% (active)
same,growth inhibition,[14]; at 100.0 µM,93% (active)
same,growth inhibition,[15]; [16],25%
same,growth inhibition,[15]; [17],94% (active)
same,growth inhibition,[15]; at 50.0 µM,99.5% (active)
